# Compound activity: PubChem, National Center for Advancing Translational Sciences (NCATS)
# Hits are enriched below; roughly 0.96% of the tested compounds scored in any of these assays.
# TRPML1 blocker = blocks the human TRPML1 channel | Q9GZU1 | TRPML1-inducible cells, Ca2+ dye fluorescence, FDSS; active compounds read low; inhibition of EC80 agonist-evoked calcium signal | activity change, negative = inhibition, % (test concentration not listed) | 390,000 compounds, 0.02% hits | AID 624415; in the data active = activity change below about -50%; inconclusive = between about -30% and that limit;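 also: stimulus is agonist 54-4 at its EC80 concentration; % is scaled to controls: 0 for no effect and ±100 for the full control effect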
# Target sequence (Q9GZU1 whole entry, looked up): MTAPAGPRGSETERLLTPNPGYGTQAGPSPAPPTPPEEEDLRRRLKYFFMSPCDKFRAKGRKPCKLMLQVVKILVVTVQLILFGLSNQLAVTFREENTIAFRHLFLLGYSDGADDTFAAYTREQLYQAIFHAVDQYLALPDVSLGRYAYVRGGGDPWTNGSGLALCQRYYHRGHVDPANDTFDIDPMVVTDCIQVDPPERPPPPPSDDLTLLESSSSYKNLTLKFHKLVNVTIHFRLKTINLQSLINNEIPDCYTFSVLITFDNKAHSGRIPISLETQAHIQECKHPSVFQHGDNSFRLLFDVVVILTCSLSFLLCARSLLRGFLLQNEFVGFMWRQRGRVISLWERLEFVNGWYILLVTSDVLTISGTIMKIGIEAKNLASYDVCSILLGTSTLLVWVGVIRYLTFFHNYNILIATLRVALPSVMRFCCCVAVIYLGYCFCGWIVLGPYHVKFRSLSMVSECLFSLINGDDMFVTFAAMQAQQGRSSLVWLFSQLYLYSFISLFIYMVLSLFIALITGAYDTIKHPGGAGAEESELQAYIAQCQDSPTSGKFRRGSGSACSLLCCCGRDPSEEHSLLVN
#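 Calcium fluorescence in TRPML1-DL cells induced overnight with Tet: a 110 s read after compound pin addition, then a 110 s antagonist read after challenge with 54-4 at 4 uM final (EC80).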
# TRHR ag = agonists of human TRH receptor; P34981; TRHR cells, calcium flux fluo-8, FDSS agonist mode; activation, % at 2 µM; 360,000 compounds, 0.18% hits; AID 493084; in the data active = activation above about 30%; also: 0% is about no effect
#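 TRHR-expressing cells, plated overnight in medium with 10% serum, were loaded with fluo-8 calcium dye at room temperature. After a 10 s baseline, library compound was pin-added and calcium release was recorded kinetically (ex 480/em 530) as agonist response.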
# TRHR PAM = allosterically enhances the human TRH receptor. TRHR cells, fluo-8 calcium fluorescence, EC20 TRH enhancement. 360,000 compounds, 0.66% hits. enhancement, % at 2 µM; in the data active = enhancement above about 30%; also: 0% is about no effect
#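 TRHR-expressing cells loaded with fluo-8 calcium dye were read kinetically (ex 480/em 530) during compound addition, then stimulated with an EC20 of TRH (10 nM final). Enhancement of the Gq-mediated intracellular calcium response was scored.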
# TRPV1 potentiator = potentiators of human vanilloid receptor 1 (TRPV1). Q8NER1. potentiation, % at 8.33 µM. AID 540277. TRPV1-expressing cells, Fluo-8 calcium influx, capsaicin EC20 potentiation. 320,000 compounds, 0.02% hits; in the data active = potentiation above about 80%; inconclusive = between about 30% and that limit; also: 0% is about no effect
#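 Cells expressing TRPV1 were dye-loaded with Fluo-8 and read kinetically: 10 s baseline, 3 min after compound (agonist portion), then 2 min after EC20 capsaicin (allosteric enhancer portion). Calcium-bound dye fluorescence at 480/520 nm.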
# TRPV1 agonist = agonists of human vanilloid receptor 1 (TRPV1); TRPV1-expressing cells, Fluo-8 calcium influx, agonist mode; activation, % at 8.33 µM; 320,000 compounds, 0.19% hits; AID 540275; in the data active = activation above about 80%; inconclusive = between about 30% and that limit; also: 0% is about no effect
#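 Cells expressing TRPV1 were dye-loaded with Fluo-8 and read kinetically: 10 s baseline, 3 min after compound (agonist portion), then 2 min after EC20 capsaicin (allosteric enhancer portion). Calcium-bound dye fluorescence at 480/520 nm.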
# TRPML1 agonist = agonists of human TRPML1 channel. TRPML1-expressing cells, Ca2+ dye fluorescence, FDSS. AID 624414. 410,000 compounds, 0.12% hits. activation, % (concentration not given with the values); in the data active = activation above about 50%; inconclusive = mostly about 30% to 49%; also: 0% is about no effect
#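 In this qHTS format, compounds were pin-transferred onto Ca8-dye-loaded TRPML1-DL cells induced with Tet overnight, and intracellular Ca2+ fluorescence was recorded kinetically for 110 s after a 10 s baseline. A subsequent 4uM final 54-4 (EC80) addition followed by a second 110 s read served as the antagonist phase.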
# * hit, by the source's call; ? = inconclusive; nt = no result given.
SMILES,TRPML1 blocker,TRHR ag,TRHR PAM,TRPV1 potentiator,TRPV1 agonist,TRPML1 agonist
O=C1CC(c2nc3ccccc3[nH]2)CN1c1ccccc1 (stereo not given),17.0,-0.8,31.2*,-6.0,11.0,-0.4
CC1(C)Cc2c(C#N)c(NCc3ccco3)nc(-c3ccco3)c2CO1,-2.4,3.5,37.1*,-14.9,13.5,-0.7
O=C(C1=NN(c2ccccc2)C2C(=O)N(c3ccc(Cl)cc3)C(=O)C12)c1ccccc1 (stereo not given),-9.9,-0.3,-7.9,?,-2.0,9.5
CC(C)NS(=O)(=O)c1ccc(OCC(=O)Nc2cccc(F)c2)cc1,5.1,-1.0,32.1*,-11.4,3.7,1.3
Cc1cc2c(cc1C)NC(CC(=O)Nc1cccc(Cl)c1)C(=O)N2 (stereo not given),1.5,1.7,42.7*,nt,nt,1.5
COc1ccc2oc(C(=O)OCC(=O)Nc3ccc(NC(C)=O)cc3)c(C)c2c1,10.5,0.6,37.9*,3.7,2.2,1.0
COc1ccc(NC(=O)COc2ccccc2C(=O)Nc2ccccc2)cc1,nt,nt,nt,nt,nt,-0.7
COc1ccccc1C(=O)N1N=C(c2ccc(NS(C)(=O)=O)cc2)CC1c1cccs1 (stereo not given),14.1,-0.7,34.4*,0.2,-3.4,2.2
CNC(=O)CSc1nc2cccnc2n1C1CCCCC1,nt,-0.2,0.0,-2.9,7.1,nt
Cc1cccc(NS(=O)(=O)c2cc(C(=O)NCCC3=CCCCC3)ccc2Cl)c1,12.0,0.6,34.6*,-6.6,-0.4,2.4
COC(=O)/C=C(\C)NC(=O)c1ccc(F)cc1,-16.3,0.1,34.4*,8.1,-14.5,1.4
CN(C)CCNS(=O)(=O)c1ccc2c3c(cccc13)C(=O)N2,7.4,1.0,40.2*,-7.6,5.9,-0.6
Cc1ccc(N2CCN(C(=O)Nc3cccc([N+](=O)[O-])c3)CC2C)cc1 (stereo not given),-5.1,1.5,-4.0,1.0,82.9*,5.6
CCOC1=C/C(=C/c2c(N)n3nc(S(=O)(=O)CC)sc3nc2=O)C=CC1=O,-4.8,33.2*,0.4,-9.8,9.8,18.4
Cc1ccc(C(=O)NNC(=O)c2ccc(NS(=O)(=O)c3cccs3)cc2)o1,-2.6,-0.1,32.2*,2.6,1.7,-0.3
CC1(C)Cc2c(cnn2-c2ccc(F)cc2)C(NC(=O)CCN2CCCCO2)C1 (stereo not given),-7.7,-0.5,37.1*,12.1,0.4,0.2
O=C(C[n+]1csc2ccccc21)c1cccc([N+](=O)[O-])c1,nt,nt,nt,nt,nt,-0.7
Cc1ccc(S(=O)(=O)Nc2cc3c(cc2N2CCOCC2)n(C)c(=O)n3C)c(C)c1,16.7,-0.5,3.6,nt,nt,0.0
COc1ccc(-c2nc3ccc(NC(=O)COC(C)=O)cc3c(=O)n2Cc2ccccc2)cc1COc1ccc(NC(C)=O)cc1,nt,nt,nt,nt,nt,-0.4
CCN(CC)c1ccc(C(=O)Nc2ccccc2)cc1[N+](=O)[O-],2.0,-1.1,-4.3,-12.9,81.9*,2.3
COc1ccccc1NC(=S)NCc1ccccn1,-10.4,-0.5,0.0,-0.8,1.4,-0.3
C(=C1c2ccccc2Oc2ccccc21)c1ccccc1,nt,nt,nt,nt,nt,-0.3
COc1ccc(CN(Cc2ccccc2)C(=O)CN2CCN(C)CC2)cc1COc1ccc(NC(C)=O)cc1,nt,nt,nt,nt,nt,-0.1
Cc1ccc(-c2nnc3ccc(SCC(=O)c4ccccc4)nn23)cc1,nt,nt,nt,nt,nt,-0.9
Cc1cc(N2CCCC(C(=O)Nc3cccc(Cl)c3)C2)n2ncnc2n1 (stereo not given),-3.0,-1.6,-2.3,-18.1,?,0.3
SMILES,TRPML1 blocker,TRHR ag,TRHR PAM,TRPV1 potentiator,TRPV1 agonist,TRPML1 agonist
CCOC(=O)c1c(C)sc(-c2c(-c3cc(C)ccc3C)[nH]c3c2c(=O)n(C)c(=O)n3C)c1O,1.7,-1.2,-3.7,nt,nt,0.0
O=C(Cc1ccccc1F)Nc1nc(-c2cccs2)cs1,-10.6,-0.2,2.1,-1.5,81.3*,1.0
CN1/C(=C\C=C2/C(=O)Oc3ccccc3C2=O)C(C)(C)c2ccccc21,-11.8,217.0*,-30.5,-6.2,106.7*,98.5*
O=S(=O)(Nc1ccccc1N1CCCCC1)c1ccc(Cl)s1,-24.1,0.5,-6.8,-28.7,14.9,97.2*
Cn1c2cc(Br)sc2c2cnn(Cc3ccccc3F)c(=O)c21,nt,-0.5,-1.8,nt,nt,nt
Cc1ccccc1Nc1nc(-c2cccnc2)nc2ccccc12,0.7,4.2,14.0,-17.5,?,0.8
O=C(NCc1cccc(F)c1)c1cccc2c1C(=O)c1ccc(N3CCCC3)cc1S2(=O)=O,0.4,nt,nt,nt,nt,?
O=C(O)C1(Nc2ccccc2Cl)CCCC1,2.0,nt,nt,nt,nt,-0.4
O=C(COC(=O)c1cc(S(=O)(=O)N2CCCCC2)ccc1N1CCOCC1)NCCc1ccc(F)cc1,7.1,-0.4,30.8*,-0.7,-1.5,2.4
COC(=O)c1cc(Nc2cc(C)c3ccc(O)cc3n2)cc(C(=O)OC)c1,-6.0,1.0,32.4*,-0.7,-0.8,1.2
O=C1CCC[C@@H]2C[C@@]3(C[C@@H]4CCN1[C@H]24)Nc1ccccc1NC3=NC1CCCCC1,nt,nt,nt,nt,nt,-0.5
S=C(NCCCc1cnc[nH]1)NCCCN(Cc1ccc(Cl)cc1)c1ccc(-c2ccccc2)cn1,nt,nt,nt,nt,nt,0.5
CC(=O)N1c2ccc(S(=O)(=O)NCCC(=O)N3CCC(C)CC3)cc2CC1C (stereo not given),-14.6,-0.1,32.3*,-8.3,0.9,0.4
Cc1cc(S(=O)(=O)Cc2noc(-c3c(C)noc3C)n2)c(C)cc1Cl,-13.8,0.1,-0.3,11.2,0.7,120.0*
CN(C)CCCNC(=O)c1cc(C(=O)Cc2ccccc2)c[nH]1,20.5,1.0,33.9*,-2.4,2.0,0.4
Clc1cccc(OCCCCN2CCCCC2)c1,-12.3,0.1,34.3*,-4.6,2.0,-0.4
CN(C)S(=O)(=O)N1CCN(c2cc(Cl)ccc2Cl)CC1,1.1,-0.4,35.1*,-4.3,-1.8,3.0
C/C(=N\Nc1ncnc2sc(C)c(C)c12)c1ccccn1,-24.4,55.0*,14.8,7.4,87.5*,58.2*
CCOC(=O)CC1C(=O)NCCN1Cc1cccc(OC)c1 (stereo not given),-2.3,0.8,35.8*,-10.8,1.5,-0.5
COc1ccc(C(CC(=O)O)NC(=O)C2CCCCC2)cc1 (stereo not given),-5.3,-0.1,39.4*,4.5,-4.5,-1.0
COc1ccc(NC2CCCN(C(=O)CCc3scnc3C)C2)cc1 (stereo not given),-14.2,1.0,4.7,-13.0,7.6,0.2
CC(=O)c1cc2ccccc2c2ccccc12,nt,nt,nt,nt,nt,-0.9
Cc1ccc(NC(=O)CS(=O)CC(=O)N2CCN(C3CCCC3)CC2)cc1 (stereo not given),-20.2,0.1,-15.5,15.8,-1.6,-0.4
